S2 tox: viability counter-screen for ATXN expression inhibitors; S2 cells (HEK-293 line with an ATXN2-luciferase reporter) viability, CellTiter-Fluor protease fluorescence, 24 h; Potency, µM (highest dose often 56.7 µM), hits mostly cytotoxic; 0.49% of 400,000 active; AID 651635; further: potency means the concentration at half of the fitted maximal effect; nearly all actives have a fitted effect of over 40% in size
MCF10A rereplic: induces DNA re-replication in MCF 10a normal breast cells; MCF 10A DNA re-replication, Hoechst nuclear intensity, 48 h; Potency, µM (series often up to 46.1 µM), without a hit: top-dose activity, positive = re-replication, usual class: activators; 2.9% of 350,000 active; AID 624296; further: potency means the concentration at half of the fitted maximal effect; % of control where 0% means no effect; nearly all actives have a fitted effect of over 50% in size
IL1B secr inh: inflammasome signaling inhibition, IL-1 beta readout; THP-1 LPS/ATP IL-1B secretion, AlphaLISA, 16 h; stronger effect = lower value; activity change, % at 57.5 µM; 4.7% of 360,000 active; in the data active means activity change below about -50%; inconclusive means mostly about -30% to -49%; further: on the % scale 0 is the no-effect control and ±100 the full control effect
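THP-1 cells pretreated 1 hr with compounds (up to 57.5 uM final), then stimulated with LPS (250 ng/mL final) plus ATP (1.25 mM final); secreted IL-1B measured by AlphaLISA after 16 hr, decreased signal indicating inhibition.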
PINK1 expr mod: changes PINK1 expression; PINK1 immunofluorescence, high-content cytometry, 24 h; Potency, µM (top dose mostly 76.6 µM), for the others: at the top dose activation (PINK1 increase), hits mostly activators; 0.2% of 410,000 active; AID 624263; active means well fitted activation curve with a large enough effect; inconclusive means small, poorly fitted or top-dose-only effect; cell line not stated here; further: potency means the concentration at half of the fitted maximal effect; % of control where 0% means no effect; nearly all actives have a fitted effect of over 65% in size
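PINK1 protein, normally rapidly degraded, was detected by immunofluorescence after 24 hour compound treatment of a stable cell line. Titration data (5 concentrations) came from laser-scanning cytometry, with CCCP-treated wells as controls.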
SW480 rereplic: inducers of DNA re-replication in SW480 colon cancer cells | 1.8% of 340,000 active | AID 624297 | SW480 DNA re-replication, Hoechst DNA content imaging, 48 h | Potency, µM (highest dose often 46.1 µM), for inactives: at the top dose re-replication activation, usual class: activators; further: potency means the concentration at half of the fitted maximal effect; % of control where 0% means no effect; nearly all actives have a fitted effect of over 55% in size
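Compounds, transferred as 23 nL by pin tool, were incubated with cells for 48 hr; DNA content per nucleus was then quantified by Hoechst staining and fluorescence plate imaging.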
ATXN2 expr inh: reduces ATXN2 reporter expression in HEK-293 cells; HEK-293 ATXN2-luciferase reporter, luminescence, 24 h; Potency, µM (series often up to 57 µM), for inactives: at the top dose activity change, negative = inhibition, most hits filed as inhibitors; 0.72% of 360,000 active; AID 1745845; further: potency means the concentration at half of the fitted maximal effect; on the % scale 0 is the no-effect control and ±100 the full control effect; nearly all actives have a fitted effect of over 55% in size
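qHTS (up to 57 uM final) was run with 24 h compound exposure of reporter cells at 37 °C. Each well was multiplexed: SteadyGlo luminescence measured ATXN2-luciferase expression after a fluorogenic Gly-Phe-AFC viability readout (25 uM final).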
* marks the source's active call; other numbers are inactive results; [ ] = dose if it differs, or a comment. Sampled rows, rich in hits. Any-hit rate of the full collection: about 7.1%. Unless noted, the call rests on the fitted dose curve; in most records, active means well fitted curve in the direction sought with a large enough effect; inconclusive means small, poorly fitted or top-dose-only effect, or another doubt; inactive means no such curve, though single readings can be large; an effect the other way counts as inactive or inconclusive.

How did Oc1cccc(C=NNc2ccccn2)c1 do in these assays?
S2 tox: inactive; MCF10A rereplic: 1.8%; IL1B secr inh: -86.6*; PINK1 expr mod: -2.0%; SW480 rereplic: -0.2%; ATXN2 expr inh: 43.0%

Results for COc1ccc(C(=O)/C(Br)=C/C(=O)O)cc1 ?
MCF10A rereplic: 21.1µM*; SW480 rereplic: inconclusive

What do the screens show for `Cc1sc2nc(CN3CCC(C)CC3)nc(Cl)c2c1C`?
MCF10A rereplic: 14.6%; SW480 rereplic: 19.2%

Results for O=C(NCCCN1CCOCC1)C(=O)N/N=C/c1c2ccccc2cc2ccccc12 ?
S2 tox: inactive; MCF10A rereplic: inconclusive; IL1B secr inh: 47.0; PINK1 expr mod: -3.6%; SW480 rereplic: 23.1µM*; ATXN2 expr inh: inconclusive

How did Cc1cc(C)cc(S(=O)(=O)c2cnc3ccccc3n2)c1 do in these assays?
S2 tox: inactive; MCF10A rereplic: inconclusive; IL1B secr inh: -99.1*; PINK1 expr mod: -1.8%; SW480 rereplic: inconclusive; ATXN2 expr inh: -17.8%

Results for O=C1NC[C@H](Cc2ccc(O)cc2)N(C[C@@H]2CCCN2C[C@H](Cc2ccccc2)N2C[C@H](Cc3ccccc3)N(CC3CCCCCC3)C(=O)C2=O)C1=O ?
S2 tox: inconclusive; IL1B secr inh: -17.4; PINK1 expr mod: 1.3%; ATXN2 expr inh: -10.8%

What do the screens show for `COCCNC(=O)CN1C(=O)/C(=C/c2ccccc2)Oc2ccc(C(C)(C)C)cc21`?
S2 tox: inactive; MCF10A rereplic: inconclusive; IL1B secr inh: -52.9*; PINK1 expr mod: 5.3%; SW480 rereplic: 15.3%

How did Cc1cccn2c(=O)c3cc(C(=O)NCc4ccco4)c(=N)n(C4CCCCC4)c3nc12 do in these assays?
MCF10A rereplic: 23.1µM*; IL1B secr inh: -98.1*; PINK1 expr mod: 27.6%; SW480 rereplic: 16.4µM*; ATXN2 expr inh: -15.6%

Results for c1ccc(N/N=C(\Cc2nc3ccccc3[nH]2)c2ccccc2)cc1 ?
S2 tox: inactive; MCF10A rereplic: inconclusive; IL1B secr inh: -67.6*; PINK1 expr mod: 11.0%; SW480 rereplic: 15.2%; ATXN2 expr inh: 47.0%

What do the screens show for `CCCCN(C)CCNC(=O)c1ccc(Cn2c(=O)[nH]c3cc(OC)c(OC)cc3c2=O)cc1`?
S2 tox: inactive; PINK1 expr mod: -0.5%; ATXN2 expr inh: -6.3%

Results for Cc1cccc(Oc2sc(C(=O)c3ccccc3)c(N)c2C#N)c1C ?
S2 tox: inactive; MCF10A rereplic: inconclusive; IL1B secr inh: -61.5*; PINK1 expr mod: 0.3%; SW480 rereplic: 3.7%; ATXN2 expr inh: 7.3%

How did O=C1Nc2ccc(Br)cc2/C1=C/C(=O)c1ccccc1 do in these assays?
S2 tox: inconclusive; MCF10A rereplic: 18.4µM*; IL1B secr inh: -103.4*; PINK1 expr mod: -6.1%; SW480 rereplic: inconclusive; ATXN2 expr inh: inconclusive

Results for CC(=O)N1CCC(N(Cc2ccc(C)o2)C(=O)Nc2cccc(C(F)(F)F)c2)CC1 ?
S2 tox: inconclusive; PINK1 expr mod: -0.7%; ATXN2 expr inh: -24.1%

What do the screens show for `CCN(CC)C(=O)N1CCN(c2c([N+](=O)[O-])c(=O)oc3ccccc23)CC1`?
S2 tox: inactive; MCF10A rereplic: -0.6%; IL1B secr inh: 3.9; PINK1 expr mod: 0.4%; SW480 rereplic: 1.0%

What do the screens show for `CCOC(=O)Cn1nnnc1CN(Cc1ccccc1)Cc1cc2cc(CC)ccc2[nH]c1=O`?
S2 tox: inactive; MCF10A rereplic: 10.3µM*; IL1B secr inh: -91.4*; SW480 rereplic: inconclusive; ATXN2 expr inh: -13.5%

How did COC(=O)C1CCN(Cc2ccc3c(c2)CN(C(=O)C2Cc4ccccc4O2)CCO3)CC1 (centres undefined) do in these assays?
S2 tox: inactive; PINK1 expr mod: 2.2%

How did O=C1CCCc2cc(S(=O)(=O)NCC3CCC(C(=O)Nc4ccc(Cl)cc4)CC3)ccc2N1 (centres undefined) do in these assays?
S2 tox: inactive; PINK1 expr mod: 1.8%; ATXN2 expr inh: -16.3%

Results for COc1ccc2cc(C(=O)N/N=C/c3sc4ccccc4c3O)ccc2c1 ?
S2 tox: inactive; MCF10A rereplic: inconclusive; IL1B secr inh: 1.3; PINK1 expr mod: 6.5%; SW480 rereplic: inconclusive; ATXN2 expr inh: inconclusive

Results for CCn1c(C)c(C2N3CC4(C)CN2CC(CC)(C3)C4=O)c2ccccc21 (centres undefined) ?
S2 tox: inactive; PINK1 expr mod: 0.5%; ATXN2 expr inh: 13.2%

What do the screens show for `COc1ccc2oc(C)c(C(=O)c3ccccc3)c2c1`?
S2 tox: inactive; MCF10A rereplic: -26.7%; PINK1 expr mod: 0.6%; SW480 rereplic: -45.0%; ATXN2 expr inh: -19.1%

What do the screens show for `CSc1nc(C)cc(OCC(=O)N/N=C/c2ccccc2O)n1`?
S2 tox: inactive; MCF10A rereplic: 5.17µM*; IL1B secr inh: 48.7; PINK1 expr mod: 2.4%; SW480 rereplic: inconclusive; ATXN2 expr inh: 14.1µM*

Results for Cc1ccc(C)c(N2C(=N)S/C(=C\c3ccc(-c4ccccc4C(=O)O)o3)C2=O)c1 ?
S2 tox: inactive; MCF10A rereplic: 18.4µM*; IL1B secr inh: 4.9; PINK1 expr mod: -0.2%; SW480 rereplic: -18.5%; ATXN2 expr inh: 3.7%

What do the screens show for `COc1ccc(COc2cc(-c3cccc(OC)c3)nc3ccc(NC(=O)c4cccnc4)cc23)cc1`?
S2 tox: inconclusive; MCF10A rereplic: inconclusive; IL1B secr inh: 17.8; PINK1 expr mod: 9.9%; SW480 rereplic: inconclusive; ATXN2 expr inh: -22.3%

How did CO/N=C/c1ccc(N2CCN(C(=O)c3ccc(F)cc3)CC2)c([N+](=O)[O-])c1 do in these assays?
S2 tox: inactive; MCF10A rereplic: 17.6%; IL1B secr inh: -7.6; PINK1 expr mod: 4.8%[38.3 µM]; SW480 rereplic: -2.9%; ATXN2 expr inh: -18.6%

Results for Cc1c(C(=O)Nc2cccc(C(F)(F)F)c2)oc2ccc3c(c12)C(=O)CC(C)(C)O3 ?
S2 tox: inconclusive; PINK1 expr mod: 10.8%; ATXN2 expr inh: 1.0%

What do the screens show for `C#CCN(Cc1nc(N2CCOCC2)c2ccc(Cl)cc2n1)Cc1ccco1`?
S2 tox: inactive; PINK1 expr mod: -0.2%

How did C[n+]1ccnc2cc(Cl)ccc21 do in these assays?
PINK1 expr mod: -1.0%

How did Cc1ccc2c(c1)c1c3n2CCN(C(=O)CCl)C3CCC1 (centres undefined) do in these assays?
S2 tox: inconclusive; MCF10A rereplic: inconclusive; IL1B secr inh: -98.6*; PINK1 expr mod: -1.8%; SW480 rereplic: inconclusive; ATXN2 expr inh: -30.3%
